# Sampled rows, rich in hits. Any-hit rate of the full collection: about 19%.
# MCF10A rerep – inducers of DNA re-replication in MCF 10A breast cells | MCF 10A DNA re-replication, Hoechst nuclear intensity, 48 h | Potency, µM (titrated, usually from 46.1 µM), for inactives: at the highest dose activity, positive = re-replication, hits mostly activators | 2.9% of 350,000 active | AID 624296; further: potency means the concentration at half of the fitted maximal effect; % of control where 0% means no effect; nearly all actives have a fitted effect of over 50% in size
# TDP1 cell CPT – DT40-hTDP1 cell growth loss with CPT. 12% of 420,000 active. Potency, µM (series often up to 46.2 µM), without a hit: at the top dose activity change, negative = growth inhibition, most hits filed as inhibitors. AID 686979. chicken DT40 Tdp1-/-;hTDP1 cells + 20 nM CPT, ATP luminescence, 48 h; further: potency means the concentration at half of the fitted maximal effect; on the % scale 0 is the no-effect control and ±100 the full control effect; nearly all actives have a fitted effect of over 55% in size
#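 Chicken DT40 Tdp1-/- cells complemented with human TDP1, 400 cells/well, exposed to compounds plus 20 nM camptothecin for at least 48 h at 37 C; viability read as ATP content by CellTiter-Glo luminescence.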
# Chronic BCR inh – chronic active BCR signaling inhibition. ABC-DLBCL IkBa-CBG/CBR reporter, luminescence ratio, 4 h. Potency, µM (doses to about 46.1 µM), for inactives: at the highest dose activity change, negative = inhibition, usual class: inhibitors. 0.05% of 340,000 active; active means well fitted inhibition curve with a large enough effect in the signal ratio, with a control signal flat, not every such curve was filed as active; inconclusive means small, poorly fitted or top-dose-only effect, or effect the other way, or a change in a side signal; the % refers to the signal ratio;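 further: potency means the concentration at half of the fitted maximal effect; plate controls were basal doxycycline-induced cells for no effect and cells given 10 µM MG132 for full effect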
#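 Concentration-response series (up to 46 uM) were applied to TMD8 dual-reporter cells for 4 h at 37C with doxycycline. Green/red ratio, after filter-overlap correction, defined %Activity; red signal alone was normalised to basal cells and zero luminescence.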
# TDP1 cell noCPT – qHTS for Inhibitors of human tyrosyl-DNA phosphodiesterase 1 (TDP1): qHTS in cells in absence of CPT; AID 686978, 2013; Potency, µM (top dose mostly 46.2 µM), inactives show at the highest dose activity change, negative = growth inhibition, hits mostly inhibitors; 15% of 420,000 active; DT40 Tdp1-/- hTDP1 cells, no CPT, ATP luminescence, 48 h; further: potency means the concentration at half of the fitted maximal effect; on the % scale 0 is the no-effect control and ±100 the full control effect; nearly all actives have a fitted effect of over 55% in size
#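 Chicken DT40 Tdp1-/- cells stably complemented with human TDP1 were seeded at 400 cells/well with DMSO in place of 20 nM camptothecin. After compound pinning, cells grew at least 48 hr at 37 °C; viability read by CellTiter-Glo luminescence.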
# SW480 rereplic – inducers of DNA re-replication in SW480 colon cancer cells | SW480 DNA re-replication, Hoechst DNA content imaging, 48 h | Potency, µM (highest dose often 46.1 µM), for the others: top-dose re-replication activation, actives largely listed as activators | 1.8% of 340,000 active | AID 624297; further: potency means the concentration at half of the fitted maximal effect; % of control where 0% means no effect; nearly all actives have a fitted effect of over 55% in size
#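 Image-based DNA-content assay: after two days of treatment, nuclei were labelled with the DNA dye Hoechst and imaged, and hits were compounds raising the count of nuclei showing high fluorescence intensity.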
# IL-1B inflam inh – inhibitors of inflammasome signaling (IL-1 beta secretion); THP-1 LPS/ATP IL-1B secretion, AlphaLISA, 16 h; hits give low values; 4.7% of 360,000 active; activity change, % at 57.5 µM; in the data active means activity change below about -50%; inconclusive means mostly about -30% to -49%; further: on the % scale 0 is the no-effect control and ±100 the full control effect
#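 Secreted IL-1B measured by AlphaLISA bead assay after 16 h compound exposure of THP-1 cells; compounds (final up to 57.5 uM) added 1 h before LPS (250 ng/mL) and ATP (1.25 mM) stimulation; lower signal means less secretion.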
# * = called active by the depositor; u = inconclusive; x = no result given; [ ] = remark or other dose. Unless noted, the call rests on the fitted dose curve; in most records, active means well fitted curve in the direction sought with a large enough effect; inconclusive means small, poorly fitted or top-dose-only effect, or another doubt; inactive means no such curve, though single readings can be large; an effect the other way counts as inactive or inconclusive.
SMILES,MCF10A rerep,TDP1 cell CPT,Chronic BCR inh,TDP1 cell noCPT,SW480 rereplic,IL-1B inflam inh
Cc1oc2ncnc(N3CCOCC3)c2c1C(=O)NCc1ccccc1,x,-7%,x,-13%,x,x
Cc1ccc(-c2cc(NC(=O)CSc3n[nH]c(N)n3)n(-c3ccccc3)n2)cc1,6%,-12%,u,u,0%,-23
CC(C)NC(=NCc1ccc(Cl)cc1Cl)Nc1ccccc1,10%,13µM*,u,5.2µM*,u,x
C[C@@H]1CN([C@H](C)CO)S(=O)(=O)c2ccc(-c3ccc(C#N)cc3)cc2O[C@H]1CN(C)C(=O)Nc1cc(F)ccc1F,x,6.5µM*,x,2.3µM*,x,-8
O=C(Cn1cnc2c(cnn2-c2ccccc2)c1=O)Nc1cc(S(=O)(=O)N2CCOCC2)ccc1Cl,14%,u,-1%,23µM*,0%,14
O=C(Cc1cccc(NC(=O)C2CCCN(C(=O)CCc3ccccc3)C2)c1)Nc1cccc(C(=O)N2CCCC2)c1 (stereo unspecified),-8%,18µM*,u,23µM*,2%,24
Cc1cccc(C)c1-n1nnnc1C1c2ccccc2C(=O)N1CCCN1CCOCC1 (stereo unspecified),x,-1%,x,-6%,x,9
CCCCN(CCCNC(=O)CN1N=C(c2ccc(C)cc2)CCC1=O)c1ccccc1,x,u,-20%,15µM*,x,x
COc1ccc(NC(=O)c2c(NC(=O)Cc3ccccc3)sc3c2CCCC3)cc1,x,-10%,x,-21%,x,x
Cc1cccc2cc(/C=C/C(=O)c3ccco3)c(Cl)nc12,u,4.6µM*,u,8.2µM*,1%,-5
C=CC[C@H](CC(=O)NCCO)C(=O)NC[C@@H](OC(=O)[C@@H](CC=C)Cc1ccc(F)cc1)c1ccccc1,19%,u,-1%,u,0%,-21
CCCCc1cc(=O)oc2cc(O)ccc12,u,-17%,-14%,u,u,42
CCOC(=O)c1c(C)nc2sc(C(=O)Nc3ccc(C(C)=O)cc3)c(N)c2c1-c1ccc(OC)cc1,26%,u,2%,u,2.3µM*,u
CC(=O)N1N=C(c2ccc(Br)cc2)CC1c1cn(C)c2ccccc12 (stereo unspecified),18µM*,u,u,u,24%,12
Nc1c(C(=O)CSc2n[nH]c(-c3ccccc3)n2)c(=O)[nH]c(=O)n1C1CC1,1%,-11%,0%,-11%,-1%,25
COc1ccc(-c2cc(C(=O)N3CCCC(C(F)(F)F)C3)c3ccccc3n2)cc1OC (stereo unspecified),u,u,-22%,21µM*,-278%,u
Cc1cc(C(=O)N2CCN(c3cc(Cl)ccc3C)CC2)on1,0%,-4%,0%,-21%,-4%,-29
Nc1ccccc1/C=C/c1ccnc2ccccc12,x,5µM*,x,3.2µM*,x,x
CC(C)CCn1nnnc1C(c1ccc(N(C)C)cc1)N1CCN(C(=O)c2ccco2)CC1 (stereo unspecified),u,-12%,0%,-16%,2%,-65*

# Screening data as filed in PubChem BioAssay.
